Only a selection was taken, and hits are over-represented in it overall.
JMJD2E inh = qHTS Assay for Inhibitors of Human Jumonji Domain Containing 2E (JMJD2E); Lysine-specific demethylase 4E (Homo sapiens), B2RXH2; JMJD2E catalytic domain, FDH-coupled NADH fluorescence (FDH is formaldehyde dehydrogenase); Potency, µM (highest dose often 57.1 µM), most hits filed as inhibitors; 230,000 compounds, 1.6% hits; AID 2147, 2009; active = well fitted inhibition curve with a large enough effect, not every such curve was filed as active; inconclusive = small, poorly fitted or top-dose-only effect, or another doubt; inactive = no such curve, though single readings can be large or run the other way; also: nearly all actives have a fitted effect of over 50% in size
APEX1 inh = qHTS Assay for Inhibitors of the Human Apurinic/apyrimidinic Endonuclease 1 (APE1); DNA repair nuclease/redox regulator APEX1 (Homo sapiens), P27695; recombinant APE1, TAMRA/BHQ-2 abasic DNA cleavage fluorescence; Potency, µM (titrated, usually from 65.8 µM), usual class: inhibitors; 350,000 compounds, 0.35% hits; AID 2517, 2012; also: nearly all actives have a fitted effect of over 55% in size
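Enzyme (0.75 nM final) and test compound are incubated 15 min at room temperature before adding 50 nM quenched THF abasic-site duplex. Cleavage dequenches TAMRA, followed at 525/598 nm over three reads one minute apart.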
PKM2 activator = qHTS Assay for Activators of Human Muscle isoform 2 Pyruvate Kinase | Pyruvate kinase PKM (Homo sapiens), P14618 | AID 1631, 2009 | purified PKM2, Kinase-Glo ATP luminescence, activation; response scale: 0% is enzyme alone, no compound | Potency, µM (highest dose often 57.5 µM), hits mostly activators | 260,000 compounds, 0.34% hits; also: nearly all actives have a fitted effect of over 55% in size
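hPK-M2, >95% pure; 0.1 mM ADP / 0.5 mM PEP final; imidazole pH7.2 buffer w/ 7 mM MgCl2, 50 mM KCl; 1 h RT; Kinase-Glo lum. Intermediate enzyme activity for dual inhibitor/activator qHTS.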
RECQ1 inh = qHTS Assay for Inhibitors of RecQ-Like Dna Helicase 1 (RECQ1) | RECQ1 DNA unwinding, red fluorescence kinetic read | Potency, µM (top dose mostly 57.3 µM), usual class: inhibitors | 240,000 compounds, 0.54% hits | AID 2549, 2010; also: nearly all actives have a fitted effect of over 30% in size
Target sequence (P46063 whole entry, looked up): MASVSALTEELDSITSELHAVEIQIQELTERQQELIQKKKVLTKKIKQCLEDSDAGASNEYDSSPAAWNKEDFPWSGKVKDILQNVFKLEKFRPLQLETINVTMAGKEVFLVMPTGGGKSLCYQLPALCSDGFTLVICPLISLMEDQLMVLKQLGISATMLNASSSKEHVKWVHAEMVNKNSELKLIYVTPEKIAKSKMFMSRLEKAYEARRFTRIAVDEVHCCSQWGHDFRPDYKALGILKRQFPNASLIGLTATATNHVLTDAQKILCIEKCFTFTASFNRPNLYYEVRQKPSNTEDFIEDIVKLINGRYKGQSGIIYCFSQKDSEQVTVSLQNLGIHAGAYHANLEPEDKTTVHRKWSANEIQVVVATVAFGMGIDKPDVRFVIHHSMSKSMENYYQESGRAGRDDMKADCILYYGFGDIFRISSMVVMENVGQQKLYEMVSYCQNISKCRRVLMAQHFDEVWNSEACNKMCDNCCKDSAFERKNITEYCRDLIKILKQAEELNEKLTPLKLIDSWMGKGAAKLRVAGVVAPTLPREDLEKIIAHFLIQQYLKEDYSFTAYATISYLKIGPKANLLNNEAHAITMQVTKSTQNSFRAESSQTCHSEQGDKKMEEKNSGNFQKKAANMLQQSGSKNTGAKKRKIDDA
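RECQ1T1 50 nM; forked duplex (20 bp + 30-nt ss tails) 200 nM, ATP 2 mM final; pH 8.0, 2 mM MgCl2, 2.5 ug/ml poly(dI-dC); 15 min compound preincubation; discontinuous kinetic read over 2 h at RT.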
BLM inh = qHTS Assay for Inhibitors of Bloom's syndrome helicase (BLM); Potency, µM (top dose mostly 56.1 µM), hits mostly inhibitors; recombinant BLM DNA unwinding, fluorescence dequenching; 350,000 compounds, 0.2% hits; RecQ-like DNA helicase BLM (Homo sapiens), P54132; also: nearly all actives have a fitted effect of over 35% in size
Each line names hits and unclear results; the compound was inactive in the other large screens; ! = not confirmed by another sample. Unless noted, calls follow the shape of the dose curve; as a rule, active = well fitted curve in the direction sought with a large enough effect; inconclusive = small, poorly fitted or top-dose-only effect, or another doubt; inactive = no such curve, though single readings can be large; an effect the other way counts as inactive or inconclusive.

COc1ccc2nc3cc(Cl)ccc3c(Nc3cc(CN4CCCC4)c(O)c(CN4CCCC4)c3)c2n1	APEX1 inh 15µM, BLM inh inconclusive (no result: JMJD2E inh, RECQ1 inh)
COc1ccc(S(=O)(=O)Nc2cccc(S(=O)(=O)N3CCCCCC3)c2)cc1	none
O=C(CCCOc1ccc(Cl)cc1Cl)Nc1ccncc1	APEX1 inh 28.2µM
COc1ccc(S(=O)(=O)/N=C2/NC(=O)/C(=C\c3ccco3)S2)cc1	none
Cc1cc(C(=O)O)ccc1-c1ccc(/C=C2\SC(=O)N(CC(=O)Nc3ccc4c(c3)OCO4)C2=O)o1	APEX1 inh 6.7µM, BLM inh 11µM (no result: JMJD2E inh, PKM2 activator, RECQ1 inh)
C/C(=N\NC(=O)c1ccncc1)c1cc2ccccc2oc1=O	JMJD2E inh 14µM
O=[N+]([O-])c1ccc(-c2cnc(SC(c3ccccc3)c3ccccc3)[nH]2)cc1	none
N[C@H](C(=O)O)c1cccc(O)c1	JMJD2E inh 22µM (no result: PKM2 activator)
CC(C)=CCc1c(O)cc2oc3c(CC=C(C)C)c(O)c(O)c(CC=C(C)C)c3c(=O)c2c1O	JMJD2E inh 28µM, APEX1 inh inconclusive, BLM inh inconclusive
COc1ccc(/C=N/NC(=O)CCN2CCN(c3ccccc3)CC2)c(OC)c1OC	none
CC(C)=NO[C@@H](C)c1cc(-c2c(C)cc(C)cc2C)no1	none (no result: JMJD2E inh, PKM2 activator)
COC(=O)CN1C(=O)N/C(=C/c2ccc(C)o2)C1=O	JMJD2E inh inconclusive, PKM2 activator inconclusive
O=Nc1ccc(NO)cc1	none (no result: JMJD2E inh, PKM2 activator, BLM inh)
CCOC(=O)c1ccc(OC(=O)c2cn(-c3ccc(C)cc3)c(=O)c3ccccc23)cc1	none (no result: JMJD2E inh, APEX1 inh, PKM2 activator, RECQ1 inh)
CC1(OC(=O)CCc2ccccc2)C(=O)C=C2C=C3CCCN3C=C2C1=O (stereo not drawn)	JMJD2E inh 18µM, APEX1 inh inconclusive, RECQ1 inh inconclusive, BLM inh inconclusive
N#CC1=C(N)OC2=C(CCC/C2=C/c2ccoc2)C1c1ccoc1 (stereo not drawn)	JMJD2E inh 25µM, APEX1 inh 14µM, RECQ1 inh 22µM
O=C1C(C2=NC(c3ccccn3)C3C(=O)N(c4ccc(OC(F)(F)F)cc4)C(=O)C23)=C(O)c2ccccc21 (stereo not drawn)	none
CCn1c(SCC(=O)Nc2cc(C)on2)nc2c1c(=O)n(C)c(=O)n2C	none
CCOc1ccc(-n2c(C)cc(/C=C3/C(=N)N4C(=NC3=O)SN=C4S(C)(=O)=O)c2C)cc1	JMJD2E inh inconclusive
COc1ccc(CN2C(=O)c3cccnc3C2Nc2cc(Cl)ccc2OC)cc1 (stereo not drawn)	JMJD2E inh 14µM
C#CCCCO/N=C1/C[C@@H](O)[C@@H](O)[C@@H]2[C@@H]3C(=O)N(CC)C(=O)[C@H]3CC[C@@H]12	none (no result: JMJD2E inh, PKM2 activator)
Cc1cc(NC(=O)CSc2nc3c(c(=O)n(C)c(=O)n3C)n2C(C)C)no1	PKM2 activator 28µM
COc1cc(C(=O)Nc2nccs2)ccc1OCc1c(C)noc1C	none
CC1(C)S[C@H]2[C@@H](NC(=O)C(N)c3ccccc3)C(=O)N2[C@H]1C(=O)O (stereo partly drawn)	JMJD2E inh inconclusive, APEX1 inh 20µM, RECQ1 inh inconclusive (no result: PKM2 activator)
O=C1c2ccccc2C(=O)c2c(O)c(O)cc(O)c21	JMJD2E inh 22µM, APEX1 inh 19µM, RECQ1 inh 6.3µM (no result: PKM2 activator)
CCc1ccc(C(=O)c2cn(CC(=O)Nc3ccc(OC)cc3)c3cc4c(cc3c2=O)OCO4)cc1	none (no result: JMJD2E inh, APEX1 inh, PKM2 activator, RECQ1 inh)
CCn1c(C)c(CS(=O)(=O)c2ccccc2)[nH]c1=O	JMJD2E inh 28.2µM
COc1ccc(S(=O)(=O)N2CCc3cc(OC)c(OC)cc3C2)cc1	PKM2 activator 7.94µM
CCCCCCCN	none (no result: JMJD2E inh, PKM2 activator, BLM inh)
Cn1c(SCC(=O)NCC2CCCO2)nc2scc(-c3ccccc3)c2c1=O (stereo not drawn)	none (no result: JMJD2E inh, PKM2 activator, RECQ1 inh, BLM inh)
O=C(COC(=O)c1ccc([N+](=O)[O-])s1)Nc1ccc(Cl)cn1	none
CC12C(=O)N(c3nccs3)C(=O)C1C1C=CC2C1 (stereo not drawn)	APEX1 inh 10µM
O=c1c2ccccc2sn1-c1cc(S(=O)(=O)N2CCOCC2)ccc1N1CCCC1	JMJD2E inh 14µM
CCN(CC)c1ccc(NC(=O)CCCOc2cccc(C)c2)cc1	none
CCOc1ccccc1CN1CCc2nc(N3CCN(C)CC3)ncc2C1	none (no result: JMJD2E inh, APEX1 inh, PKM2 activator, RECQ1 inh)
COc1ccc(Nc2cc(C)c3cc(NC(=O)c4cc(OC)cc(OC)c4)ccc3n2)cc1	none (no result: JMJD2E inh, APEX1 inh, PKM2 activator, RECQ1 inh)
COc1ccc(C(=O)/C=C/C(=O)N(CC(=O)NC2CCCCC2)Cc2cccs2)c(O)c1	PKM2 activator 13µM
CC[C@H](C)[C@H](NC(=O)[C@H](Cc1ccc(O)cc1)NC(=O)[C@H](CCCNC(=N)N)NC(=O)[C@H](CCCNC(=N)N)NC(=O)[C@H](CC(C)C)NC(=O)[C@H](CCC(N)=O)NC(=O)[C@@H](NC(=O)[C@H](CCC(=O)O)NC(=O)[C@H](Cc1ccc(O)cc1)NC(=O)[C@H](CCC(N)=O)NC(=O)[C@H](C)NC(=O)[C@H](CCCNC(=N)N)NC(=O)[C@H](CCC(N)=O)NC(=O)[C@H](CCC(=O)O)NC(=O)[C@H](Cc1cnc[nH]1)NC(=O)[C@@H](NC(=O)[C@H](C)NC(=O)[C@H](Cc1ccc(O)cc1)NC(=O)[C@H](CC(=O)O)NC(=O)CNC(=O)[C@@H]1CCCN1C(=O)[C@H](Cc1ccc(O)cc1)NC(=O)[C@H](CCSC)NC(=O)[C@@H]1CCCN1C(=O)[C@H](CCC(=O)O)NC(=O)[C@H](CC(C)C)NC(=O)[C@@H]1CCCN1C(=O)[C@H](C)N)[C@@H](C)O)[C@@H](C)O)C(=O)N[C@@H](CC(N)=O)C(=O)N[C@H](C(=O)N[C@@H](CC(C)C)C(=O)N[C@H](C(=O)N[C@@H](CCCNC(=N)N)C(=O)N1CCC[C@H]1C(=O)N[C@@H](CCCNC(=N)N)C(=O)N[C@@H](Cc1ccc(O)cc1)C(N)=O)[C@@H](C)O)[C@@H](C)O	none (no result: JMJD2E inh, PKM2 activator)
CNc1ccc(Br)cc(C(=O)/C=C/c2cccc(OC)c2OC)c1=O	JMJD2E inh 28µM, APEX1 inh inconclusive, PKM2 activator inconclusive, BLM inh inconclusive
Cc1ccccc1OC(=O)n1c(=S)oc2cc(Cl)ccc21	JMJD2E inh 28.2µM
CC(C)(C)c1ccc(S(=O)(=O)/C=C\C#N)cc1	JMJD2E inh inconclusive (no result: PKM2 activator)
O=S(=O)(Nc1ccc(N2CCOCC2)nn1)c1ccccc1	JMJD2E inh inconclusive, PKM2 activator 14.1µM
COc1cccc(CN2CCN(C(=O)c3cccc(OC)c3)CC2)c1	none (no result: JMJD2E inh, RECQ1 inh)
CCCCC1=CC2=CC(=O)C(C)(OC(=O)CC)C(=O)C2=CN1CCc1c[nH]c2ccccc12 (stereo not drawn)	none
Cc1sc(C(C2C(=O)CC(C)(C)CC2=O)C2C(=O)CC(C)(C)CC2=O)cc1[N+](=O)[O-]	JMJD2E inh inconclusive, PKM2 activator 17.8µM
CCCCC(=O)N1CCc2cc(OC)c(OC)cc2C1COc1ccc(C(=O)OCC)cc1 (stereo not drawn)	none (no result: JMJD2E inh, APEX1 inh, PKM2 activator, RECQ1 inh)
S=C(Nc1ccccn1)c1ccccn1	JMJD2E inh 12.6µM

Assay outcomes as filed in PubChem.
